# Results from PubChem BioAssay AID1259421 (Broad Institute, 2018).
# Several values for one entry are separate records, joined by “and”; a condition that tells them apart may be missing. Equal entries are not always repeated. The whole screen tested about 6,400 compounds, of which about 610 (9.5%) were called active. Rule as the data show it: active = activity change below about -70%; inconclusive = no clear call, values can overlap the other calls; inactive = above that. The full list was thinned out, with actives kept by preference. A structure can be active in one record and inactive in another.
# Experiment: T. gondii ME49Luc in HeLa cells, luciferase assay, 72 h, no IFN-y (AID 1259421)
# Conditions: stronger effect = lower value, concentration not given here
row,SMILES,"activity change, negative = inhibition"
1,O=C1NCN(c2ccccc2)C12CCN(CC1COc3ccccc3O1)CC2 (configuration not stated),-3.91% (inactive) and 4.3% (inactive)
2,N#Cc1nn(-c2c(Cl)cc(C(F)(F)F)cc2Cl)c(N)c1S(=O)C(F)(F)F (configuration not stated),13.6% (inactive) and 5.34% (inactive)
3,c1ccc(CC(c2ccccc2)N2CCCCC2)cc1 (configuration not stated),9.17% (inactive) and 15.7% (inactive)
4,CN1C2C[C@H](OC(=O)[C@H](CO)c3ccccc3)C[C@H]1[C@@H](O)C2,4.91% (inactive)
5,COC1C(O)CC(OC2C(O)CC(OC3C(O)CC(OC4CCC5(C)C(CCC6[C@@H]5CC(O)C5(C)C(C7=CC(=O)OC7)CCC65O)C4)OC3C)OC2C)OC1C (some centres not stated),-82.4% (active)
6,Clc1ccc(C23CNCC2C3)cc1Cl (configuration not stated),6.45% (inactive)
7,C[CH2][Hg][S]c1ccccc1C(=O)O,-88.9% (active) and -92.1% (active)
8,CN(C(=O)Cc1ccccc1)C(CN1CCCC1)c1ccccc1 (configuration not stated),6.5% (inactive)
9,CC(=O)O[C@@H]1C[C@@]2(C)[C@H](c3ccoc3)C[C@H]3O[C@]32[C@]2(C)C(=O)C(=O)C3C(C)(C)C(=O)C=C[C@]3(C)C12 (some centres not stated),-89.9% (active)
10,CC(C)(C)CC(C)(C)c1ccc(O)cc1,5.73% (inactive)
11,Cc1ncc(CNC(=O)N(CCCl)[NH2+][O-])c(N)n1,18.6% (inactive)
12,C[Se]C[C@H](N)C(=O)O,10.4% (inactive)
13,FC(F)(F)c1cccc(N2CCNCC2)c1,-1.94% (inactive)
14,CN1C(=O)CC(=O)N(c2ccccc2)c2cc(Cl)ccc21,7.34% (inactive)
15,CC12CCC3C(CCC4C(=O)C(=O)CCC43C)C1CCC2=O (configuration not stated),21.2% (inactive)
16,CC(=O)OC[C@]12CCC(C)=C[C@H]1O[C@@H]1[C@H](O)[C@@H](OC(C)=O)[C@@]2(C)[C@@]12CO2,-82.7% (active)
17,CN1CCc2cc(Cl)c(O)cc2[C@H]2c3ccccc3CC[C@@H]21,-4.73% (inactive)
18,Cc1ccc2c(c1)Cc1c(C(=O)NN3CCCCC3)nn(-c3ccc(Cl)cc3Cl)c1-2,-71% (active) and -58.8% (inactive)
19,CCOC(=O)c1ncn2c1C1CCCN1C(=O)c1cc(OC)ccc1-2 (configuration not stated),4.31% (inactive)
20,C[C@@H]1CN(C2CCC(C#N)(c3ccc(F)cc3)CC2)CC[C@]1(C(=O)O)c1ccccc1 (some centres not stated),-7.9% (inactive)
21,CC(C)C[C@H](NC(=O)[C@H](Cc1ccccc1)NC(=O)CNC(=O)[C@H](C)NC(=O)[C@@H](N)Cc1ccc(O)cc1)C(=O)O,15.2% (inactive)
22,C=C(C)[C@@H]1CCC(C)=C[C@H]1c1c(OC)cc(C)cc1OC,13.1% (inactive) and 2.72% (inactive)
23,CCN1C[C@]2(OC(=O)c3ccccc3NC(C)=O)CCC(OC)[C@]34C1[C@H](CC23)[C@@]1(O)CC(OC)[C@H]2CC4C1(O)[C@H]2OC (some centres not stated),-6.02% (inactive)
24,CN(C)[C@@H]1C(=O)C(C(N)=O)C(=O)[C@@]2(O)C(=O)C3C(=O)c4c(O)cccc4[C@](C)(O)[C@H]3C[C@@H]12 (some centres not stated),4.49% (inactive)

row,SMILES,"activity change, negative = inhibition"
1,O=Cc1cn(Cc2ccc(Cl)cc2)c2ccccc12,3.18% (inactive)
2,Cc1[nH]cnc1CCN,7.41% (inactive)
3,O=C(CCCN1CCC2(CC1)C(=O)NCN2c1ccccc1)c1ccc(F)cc1,2.21% (inactive) and -33.3% (inactive)
4,COc1cc2c(cc1OC)-c1c(oc3c4c(ccc3c1=O)OC(C(C)C)C4)CO2 (configuration not stated),16.2% (inactive)
5,Cn1cc(C(=O)C(=O)N[C@H]2CN3CCC2CC3)c2ccccc21,3.13% (inactive) and -2.73% (inactive)
6,C[C@]12CC[C@@H]3c4ccc(OC(=O)N(CCCl)CCCl)cc4CC[C@H]3[C@@H]1CC[C@@H]2OP(=O)(O)O,10.9% (inactive)
7,C/C(=C\c1csc(C)n1)[C@H]1C[C@@H]2O[C@]2(C)CCC[C@H](C)[C@H](O)[C@@H](C)C(=O)C(C)(C)[C@@H](O)CC(=O)O1,-66.8% (inactive)
8,NC(=NCc1ccc(Cl)cc1)SCCCc1cnc[nH]1,-1.21% (inactive) and -3.65% (inactive)
9,O=c1cccc2n1C[C@H]1CNCC2C1,4.99% (inactive)
10,O=C1c2ccccc2C(=O)c2ccccc21,-6.04% (inactive)
11,C[C@H](NC(=O)[C@@H](N)Cc1ccc(O)cc1)C(=O)NCC(=O)N(C)[C@@H](Cc1ccccc1)C(=O)N[C@H](CO)CCS(C)=O (some centres not stated),12.9% (inactive)
12,Cc1c(C(=O)c2cccc3ccccc23)c2cccc3c2n1[C@@H](CN1CCOCC1)CO3,46.7% (inactive)
13,CCCCCCC(=O)O[C@H]1CC[C@H]2[C@@H]3CCC4=CC(=O)CC[C@]4(C)[C@H]3CC[C@]12C,-77% (active)
14,COc1ccc(/C=C/C(=O)CC(=O)/C=C/c2ccc(OC)c(OC)c2)cc1OC,2.29% (inactive)
15,C=C1CC2C(CC[C@]3(C)C(=O)CCC23)[C@@]2(C)C=CC(=O)C=C12 (some centres not stated),11.4% (inactive)
16,CCN1C[C@]2(OC(=O)c3ccccc3NC(C)=O)CC[C@@H](OC)[C@]34C1[C@@H](C[C@H]23)[C@@]1(O)C[C@H](OC)[C@H]2C[C@H]4[C@]1(O)[C@H]2OC,10.9% (inactive)
17,C[C@]1(O)CC[C@H]2[C@@H]3CCC4=CC(=O)CC[C@]4(C)[C@@]3(F)[C@@H](O)C[C@@]21C,2.26% (inactive)
18,CCCN(CCC)C1CCc2ccc(O)cc2C1 (configuration not stated),-0.0815% (inactive) and 4.46% (inactive)
19,CC(=O)Oc1ccc(Cl)c2cccnc12,-3.09% (inactive)
20,CCCCC/C=C\C/C=C\C/C=C\C/C=C\CCCC(=O)Nc1ccc(O)cc1,-78.5% (active)
21,C[C@@H]1O[C@@H](O[C@H]2C[C@@H](O)[C@]3(CO)C4C(CC[C@]3(O)C2)[C@@]2(O)CC[C@H](C3=CC(=O)OC3)[C@@]2(C)C[C@H]4O)[C@H](O)[C@H](O)[C@H]1O (some centres not stated),-88.6% (active)
22,COc1cc2c3cc1Oc1c(OC)c(OC)cc4c1[C@@H](Cc1cccc(c1)Oc1ccc(c(O)c1)C[C@@H]3N(C)CC2)N(C)CC4,-11.3% (inactive)
23,C=C(C)[C@@H]1[C@H]2OC(=O)[C@H]1[C@]1(O)C[C@H]3O[C@]34C(=O)O[C@H]2[C@]14C,2.63% (inactive)
24,C#C[C@]1(O)CC[C@H]2[C@@H]3CCC4=CC(=O)CCC4=C3C=C[C@@]21CC,-82.3% (active)

row,SMILES,"activity change, negative = inhibition"
1,CC(=O)O[C@@]12CO[C@@H]1C[C@H](O)[C@@]1(C)C(=O)[C@H](O)C3=C(C)[C@@H](O)C[C@@](O)([C@@H](OC(=O)c4ccccc4)[C@H]21)C3(C)C,-60.3% (inactive) and 13.9% (inactive)
2,CC(=O)O[C@H]1C(=O)[C@@]2(C)C([C@H](OC(=O)c3ccccc3)[C@]3(O)C[C@H](O)C(C)=C1C3(C)C)[C@]1(OC(C)=O)CO[C@@H]1C[C@@H]2O (some centres not stated),-56.1% (inactive)
3,COc1ccc2c(c1)[C@]13CCCC[C@H]1[C@H](C2)N(C)CC3,16.4% (inactive)
4,CC(=O)N(C)c1cccc(-c2ccnc3c(C(=O)c4cccs4)cnn23)c1,42.5% (inactive)
5,Fc1ccc(C(OCCN2CCN(C/C=C/c3ccccc3)CC2)c2ccc(F)cc2)cc1,-83.2% (active) and -79.9% (active)
6,CCN(CC)Cc1nccn1-c1ccc([N+](=O)[O-])cc1C(=O)c1ccccc1Cl,-2.08% (inactive)
7,O=C(N[C@H]1CN2CCC1CC2)c1ccc(Cl)cc1,10.2% (inactive) and 9.22% (inactive)
8,CN1C2CCC1CC(OC(c1ccc(F)cc1)c1ccc(F)cc1)C2 (configuration not stated),22.3% (inactive) and 38.4% (inactive)
9,CC(C)c1ccc2c(c1O)CC[C@H]1C3=C(CC[C@]21C)C(=O)OC3,0.532% (inactive)
10,CC(C)NCC(O)c1ccc(N)c(C#N)c1 (configuration not stated),11.6% (inactive) and -5.38% (inactive)
11,O=C(O)CCCCCCNC1c2ccccc2CCc2ccccc21,30.7% (inactive)
12,Cc1c2ccncc2c(C)c2c1[nH]c1ccccc12,-83.1% (active)
13,CC[C@H]1CN2CCC1C[C@@H]2[C@H](O)c1ccnc2ccc(OC)cc12 (some centres not stated),19.4% (inactive)
14,C/C=C(\C)C(=O)N[C@@H](c1ccccc1)[C@@H](O)C(=O)O[C@H]1C[C@@]2(O)[C@@H](OC(=O)c3ccccc3)[C@@H]3[C@]4(OC(C)=O)CO[C@@H]4C[C@H](O)[C@@]3(C)C(=O)[C@H](OC(C)=O)C(=C1C)C2(C)C,-82.1% (active)
15,C=C(C)CN1CC[C@]23c4c5ccc(O)c4O[C@H]2c2[nH]c4ccccc4c2C[C@@]3(O)C1C5,3.03% (inactive) and 27.5% (inactive)
16,Cc1ccc(C[N+](C)(C)C)o1,0.893% (inactive) and 9.89% (inactive)
17,C[C@]12CCC3[C@@H](CC[C@@]45O[C@@H]4C(=O)C(C#N)C[C@]35C)C1CC[C@@H]2O (some centres not stated),-74.3% (active)
18,CC(=O)C1CCC2C3CCC4CC(C)(O)CCC4(C)C3CCC12C (configuration not stated),13.6% (inactive)
19,CC(C)(C)NCC(O)COc1cccc2[nH]c(C#N)cc12 (configuration not stated),-74.6% (active)
20,CC1(C)C(=O)C=C[C@@]2(C)C1C(=O)C(=O)[C@]1(C)C2CC[C@@]2(C)[C@H](c3ccoc3)C[C@H]3O[C@]321 (some centres not stated),-86.1% (active)
21,Oc1cc(Cl)ccc1Oc1ccc(Cl)cc1Cl,-80.6% (active) and -88.3% (active)
22,C/C(=C\c1csc(C)n1)[C@H]1C[C@@H]2O[C@]2(C)CCC[C@H](C)[C@H](O)[C@@H](C)C(=O)C(C)(C)[C@H](O)CC(=O)O1,-73.6% (active)
23,O=C(O)c1ccc2[nH]cc(CCCCN3CC=C(c4ccccc4)CC3)c2c1,8.65% (inactive) and 4.54% (inactive)
24,c1ccc2c(c1)[nH]c1cnccc12,-0.879% (inactive)
